29 compounds from PubChem BioAssay AID463173 (ICCB-Longwood Screening Facility, Harvard Medical School, 2010) can be followed below.

About 4,300 (8.3%) of roughly 52,000 compounds were called active. Many of the other results were omitted from the sample, so actives are more common in it than they were. A number with no mark means an inactive call. No stated cut-off is given here; in the data, active means survival mostly below about 52% (no sharp cut-off); inactive means mostly above about 56%.

The assay has as its system DeltatarO mutant. Nature of the assay: growth inhibition of S. aureus wild type versus tarO mutant, primary screen, teichoic acid synthesis inhibitors, RN4220, OD600 (AID 463173). Particulars: OD600, 18 h, stronger effect = lower value, screened at 18.75 µg/mL (by protocol).
With `CCOC(=O)c1sc2nc(C)n(CC(=O)Nc3cccc(Cl)c3)c(=O)c2c1C`, the survival was 71%.

Take `Cc1[nH]c2ccc(Br)cc2c1CCNC(=O)c1cc2ccccc2oc1=O`: the survival is 32% (active).

Turning to `CC1CCCCN1C(=O)c1cccc(C(=O)N2CCCCC2C)c1` (centres undefined), the survival is 80%.

Turning to `Cc1ccc(-n2nnc(-c3nsc(NC(=O)c4ccccc4C)n3)c2C)cc1Cl`, the survival was 134%.

`O=C(Nc1cc(C(F)(F)F)ccc1Cl)c1cc(S(=O)(=O)NCc2ccccc2)ccc1F`: the survival is 55%.

Take `Cc1ccc(C)c(N2CCN(C(=O)c3cc(C)nc4c3c(C)nn4-c3ccccc3)CC2)c1`: the survival is 126%.

For `Cc1ccccc1Cn1cc(S(=O)(=O)c2ccc(F)cc2)c(=O)c2cc3c(cc21)OCO3`, the survival was 68%.

On to `Cc1ccccc1CN1C(=O)c2ccccc2S(=O)c2ccc(C(=O)NCc3ccco3)cc21` (centres undefined), for which the survival was 71%.

In the case of `COc1cccc(CNC(=O)Cn2c(SCC(=O)Nc3ccc(C)c(C)c3)nc3ccccc32)c1`, the survival is 87%.

On to `Cc1ccc2cccc(NC(=O)COc3cc(C)c(Cl)c(C)c3)c2n1`, for which the survival was 75%.

With `CC(=O)c1cccc(NC(=O)CN2C(=O)c3ccccc3Sc3ncccc32)c1`, the survival is 95%.

`Cc1ccc2oc(C(=O)Nc3ccc(S(=O)(=O)N4CCCC(C)C4)cc3)cc(=O)c2c1` (centres undefined): the survival is 69%.

For the compound `CCOC(=O)c1c(C)c(-c2ccccc2)n(CC(=O)Nc2cc(C)cc(C)c2)c1C`, the survival is 80%.

As to `O=C(Cc1ccccc1)Nc1c(C(=O)c2ccccc2)oc2ccccc12`, the survival was 3% (active).

Regarding `O=C(c1cccn1-c1nnc(N2CCCC2)s1)N1CCN(c2ccc(F)cc2)CC1`, the survival is 118%.

With `O=C(COCc1cc(-c2cccs2)on1)Nc1cccc(Cl)c1Cl`, the survival is 75%.

As to `Cc1cc2ncn(S(=O)(=O)c3ccc(S(=O)(=O)NCC4CCCO4)cc3)c2cc1C` (centres undefined), the survival is 82%.

Take `CCN(c1ccccc1)S(=O)(=O)c1nnc(NC(=O)C(C)(C)C)s1`: the survival is 49%.

`CC(C)NC(=O)CSc1nc2ccccc2[nH]1`: the survival is 60%.

`Cc1cc(C)c(S(=O)(=O)n2cnc(C)c2)c(C)c1`: the survival is 95%.

In the case of `CC1Cc2ccccc2N1S(=O)(=O)c1nnc(NC(=O)c2ccccc2)s1` (centres undefined), the survival was 12% (active).

For `Cc1cccc(OCc2ccc(-c3nc(C#N)c(N4CCC(C(N)=O)CC4)o3)o2)c1`, the survival is 80%.

Turning to `COc1ccc(Br)cc1CNC(=O)c1cc(=O)[nH]c2ccc(S(=O)(=O)N3CCCCC3C)cc12` (centres undefined), the survival was 82%.

On to `CCS(=O)(=O)N1CCc2cc(C(=O)Nc3ccc(OC)c(Cl)c3)ccc21`, for which the survival is 47%.

Consider `Cc1ccccc1NC(=O)c1oc2c(c1C)-c1nn(Cc3cccc(Cl)c3)cc1CC2`, for which the survival was 35% (active).

As for `CCc1cccc(C)c1NC(=O)C1CCN(S(=O)(=O)c2c(C)noc2/C=C/c2c(C)cc(C)cc2C)CC1`, the survival is 81%.

Take `COC(=O)c1ccc2c(=O)n(CCCCCC(=O)NCCc3ccc(Cl)cc3)c(=O)[nH]c2c1`: the survival was 52% (active).

Turning to `Cc1ccc(-c2cc3ncc4c(n3n2)-c2cc(F)ccc2OC4)cc1`, the survival is 108%.

Regarding `CC(C)c1ccc2c(c1)-c1ccccc1S(=O)(=O)N2CC(=O)N1CCCCC1`, the survival is 85%.
